{
  "source": "PubChem BioAssay (NCI)",
  "note": "“And” between values parts separate entries of the source, which are not always exact repeats. Identical values can stand only once. The panel holds about 83,000 compounds, 20% with a hit somewhere; the sample as a whole holds those more often.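 How to read the values: 0–100, growth inhibition (40 = 60% inhibited); 0, no net growth; -100 to 0, cell death (-40 = 40% of starting cells died; -100 = all dead).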 The source made the active and inactive calls. Where a SMILES comes first, the peptide text is derived from it. The star is where a group is joined. Trt = c1ccc(C(c2ccccc2)(c2ccccc2)*)cc1; Cbz = O=C(OCc1ccccc1)*",
  "data": [
    {"test_system": "NCI-H522 lung", "assay": "NCI-60 one-dose screen, 48 h (100 = growth as untreated, 0 = no growth, -100 = all killed)", "settings": "2.5 µM", "protocol": "(§1) Growth inhibition of the NCI-H522 human Non-Small Cell Lung tumor cell line is measured as a screen for anti-cancer activity. Cells are grown in 96 well plates and exposed to the test compound for 48 hours. Compounds are tested at a single concentration, which is 10^-5 M for most compounds. The reported endpoint is percent growth (GI% or GIPRCNT), where numbers from 0 - 100% represent growth inhibition, and numbers from -100% - 0 represent cell death. For example, a value of 40 represents 60% growth inhibition. A value of 0 means no net growth occurred over the course of the experiment. A value of -40 indicates 40% of cells at the beginning of the experiment died by the end of the experiment. A value of -100 means all cells are dead at the end of the experiment.\n(§2) NCI-60 Human Tumor Cell Lines Screen was performed using the standard one-dose NCI protocol, which is described in more detail at https://dtp.cancer.gov/discovery_development/nci-60/default.htm.\n(§3) Compounds with GIPRCNT values below 10 were considered active. Activity score was based on GIPRCNT using the following formula: […]\n(§4) Score is 0 for GIPRCNT values of 100 or above, 50 for GIPRCNT values of 0, and 100 for GIPRCNT values of -100.", "values": [
      {"compound": "COc1cc(NS(C)(=O)=O)ccc1Nc1c2ccccc2nc2ccccc12", "growth": "43% (inactive)"}
    ]},
    {"test_system": "NCI-H522 lung", "assay": "NCI-60 one-dose screen, 48 h (100 = growth as untreated, 0 = no growth, -100 = all killed)", "settings": "10 µM", "protocol": "as §1, §2, §3, §4", "values": [
      {"compound": "O=C(O)c1c(Cl)c(Cl)c(Cl)c(Cl)c1-c1c2cc(I)c(=O)c(I)c-2oc2c(I)c(O)c(I)cc12", "growth": "107% (inactive) and 97.2% (inactive) and 57% (inactive)"},
      {"compound": "COc1cc(NS(C)(=O)=O)ccc1Nc1c2ccccc2nc2ccccc12", "growth": "-47.9% (active) and 4% (active) and 37.2% (inactive)"}
    ]},
    {"test_system": "NCI-H522 lung", "assay": "NCI-60 one-dose screen, 48 h (100 = growth as untreated, 0 = no growth, -100 = all killed)", "settings": "10 µM unless noted", "protocol": "as §1, §2, §3, §4", "values": [
      {"compound": "CC(C)c1ccc2nc3ccc(C(=O)NCCN4CCN(c5ccccc5)CC4)cn3c(=O)c2c1", "growth": "67.4% (inactive)"},
      {"compound": "CN1c2ccccc2C(C)(C)C12C=Cc1cc(O)ccc1O2", "note": "(stereo not given)", "growth": "-15.6% (active)"},
      {"compound": "CC1OC2CC(=O)OC2C2=C1C(=O)c1c(O)cccc1C2=O", "note": "(stereo not given)", "growth": "-89.1% (active)"},
      {"compound": "NC(N)=N/N=C/c1ccc([N+](=O)[O-])o1", "growth": "70.1% (inactive)"},
      {"compound": "O=C1N[C@H]2[C@H](CS[C@H]2CCCCC(=O)N(CCP(c2ccccc2)c2ccccc2)CCP(c2ccccc2)c2ccccc2)N1", "growth": "57.6% (inactive)"},
      {"compound": "Nc1nc(N)c2nc(CNc3ccc(C(=O)NC(CCC(=O)O)C(=O)O)cc3)cnc2n1", "note": "(stereo not given)", "growth": "35% (inactive) and 38.7% (inactive)"},
      {"compound": "CC1(C)CC([P+](c2ccccc2)(c2ccccc2)c2ccccc2)=NN1", "growth": "27.4% (inactive)"},
      {"compound": "Cc1ccnc(NC(c2ccccc2)c2ccc3cccnc3c2O)c1", "note": "(stereo not given)", "growth": "7.12% (active)"},
      {"compound": "N#CSCc1c(Cl)cccc1Cl", "growth": "43.8% (inactive)"},
      {"compound": "O=C1c2ccccc2C(=O)c2sc(Nc3ccc(Cl)cc3)nc21", "growth": "15.9% (inactive)"},
      {"compound": "C/C=C1\\SC(=S)NC1=O", "growth": "103% (inactive)"},
      {"compound": "CC(C)(C)CC(C)(C)c1ccc(OCCSC(=N)N)cc1", "growth": "48.3% (inactive)"},
      {"compound": "CCOC(=O)c1c(C)[nH]c(CO)c1C", "growth": "84.3% (inactive)"},
      {"compound": "COc1ccccc1OC(=O)Oc1ccccc1OC", "growth": "85.3% (inactive) and 92.5% (inactive)"},
      {"compound": "COC(=O)[C@@]12OC[C@]34[C@H]([C@@H](O)[C@@H]1O)[C@@]1(C)[C@H](O)C(=O)C=C(C)[C@@H]1C[C@H]3OC(=O)C(OC(C)=O)[C@@H]24", "note": "(stereo not given in full)", "growth": "-60.1% (active)"},
      {"compound": "O=C(Oc1cccc2cccnc12)c1ccccc1", "growth": "-4.17% (active) and 98.3% (inactive)"},
      {"compound": "C[N+](C)=c1ccc2nc3c(cc(NCCCNc4cc5oc6cc(=[N+](C)C)ccc-6nc5c5ccccc45)c4ccccc43)oc-2c1", "growth": "32% (inactive)"},
      {"compound": "CN(C)C(=O)SC1=C(c2c(Cl)cccc2Cl)C(=O)c2ccccc21", "growth": "-74.3% (active)"},
      {"compound": "Oc1ccc(/C=N/NC(=S)Nc2ccccc2)nc1", "growth": "-14.2% (active)"},
      {"compound": "Cc1cc(C(C)(CC(C)C)c2ccc(O)c(C)c2)ccc1O", "growth": "92.6% (inactive)"},
      {"compound": "Cc1ccc(C(=Nc2ccccc2)N=P(c2ccccc2)(c2ccccc2)c2ccccc2)cc1", "growth": "-55.8% (active)"},
      {"compound": "Cc1ccnc2c1ccc1c(C)ccnc12", "growth": "11.8% (inactive)"},
      {"compound": "Cc1ccc2nc(C[n+]3ccc4ccccc4c3)ccc2c1", "growth": "47.1% (inactive)"},
      {"compound": "Oc1c(Br)c(Br)c(O)c(Br)c1Br", "growth": "-88% (active)"},
      {"compound": "CCCCCCCCCCCCCCCCN(CC)CC", "growth": "-82.4% (active)"},
      {"compound": "O=C1c2cccnc2-c2nccc3c2c1nc1cc(Br)ccc13", "growth": "-60.8% (active) and -66% (active)"},
      {"compound": "CC(=O)Nc1cccc2cc(O)ccc12", "growth": "101% (inactive) and 109% (inactive) and 84.1% (inactive)"},
      {"compound": "Cc1ccc(N=C=C(c2ccccc2)c2ccccc2)cc1", "growth": "76% (inactive)"},
      {"compound": "CCN(CC)CC(C)(C)C(=O)/C=C/c1ccc(Cl)c(Cl)c1", "growth": "-48.3% (active)"},
      {"compound": "CNc1ccc(N)cc1", "growth": "87.5% (inactive)"},
      {"compound": "COC(=O)C(CSC(c1ccccc1)(c1ccccc1)c1ccccc1)NC(=O)C(CC(N)=O)NC(=O)OCc1ccccc1", "note": "(stereo not drawn) (Cbz-Asn-Cys(Trt)-OMe; configuration not given here)", "growth": "51.5% (inactive)"},
      {"compound": "Cn1c2c(c3ccccc31)CCN1C[C@@H]3CCCC[C@H]3C[C@@H]21", "growth": "6.33% (active)"},
      {"compound": "CC1=CC(O)C2CC1C2(C)C", "note": "(stereo not given)", "growth": "86.2% (inactive) and 92% (inactive)"},
      {"compound": "CC1SC(=S)N(c2ccc(Cl)cc2)C1=O", "note": "(stereo not given)", "growth": "89.8% (inactive)"},
      {"compound": "O=[N+]([O-])c1ccc(N=Nc2ccc(O)cc2O)cc1", "growth": "19.5% (inactive)"},
      {"compound": "O=C(/C=C/C=C/c1ccccc1)c1ccco1", "growth": "38% (inactive)"}
    ]},
    {"test_system": "NCI-H522 lung", "assay": "NCI-60 one-dose screen, 48 h (100 = growth as untreated, 0 = no growth, -100 = all killed)", "settings": "100 µM", "protocol": "as §1, §2, §3, §4", "values": [
      {"compound": "O=C(O)c1c(Cl)c(Cl)c(Cl)c(Cl)c1-c1c2cc(I)c(=O)c(I)c-2oc2c(I)c(O)c(I)cc12", "growth": "-61% (active)"}
    ]}
  ]
}
